PubChem BioAssay (EPA / NIEHS)
A structure can be active in one record and inactive in another. Active and inactive are the calls of the source. The calls were made as follows: active = hit-call score of the fitted dose curve at least 0.9, where 1 is the maximum; inactive = score below 0.9.

Legend:
[1] = ATG_DR4_LXR_CIS: Attagene CIS-FACTORIAL HepG2 Assay for human Liver X Receptor (LXR), DR4 submotif (AID 2282929); conditions: HepG2 Attagene DR4 cis-reporter, mRNA transcription; AC50: actives raise or lower the signal unless noted; outcome: actives raise or lower the signal unless noted
In short: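 After transient transfection with multiplexed cis-promoter reporter units, HepG2 cells received test chemicals for 24 h. Reporter mRNA induction, detected by fluorescence after RT-PCR and capillary electrophoresis, was scored relative to DMSO.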

[2] = ATG_AP_1_CIS: Attagene CIS-FACTORIAL HepG2 Assay for human Activator Protein 1 (AP-1) (AID 2282931); conditions: HepG2 Attagene cis-factorial AP-1 reporter mRNA; actives raise or lower the signal
In short: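 After 24 h incubation with test chemical, RNA from transfected HepG2 cells was reverse-transcribed, amplified, fluorescently labelled and digested before capillary electrophoresis. Reporters were driven by cis-regulatory promoters; activity fitted bidirectionally versus DMSO.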

[3] = ATG_BRE_CIS: Attagene CIS-FACTORIAL HepG2 Assay for human Bone Morphogenetic Protein (BMP) Response Element (BRE) (AID 2282933); conditions: HepG2 BMP response element reporter, Attagene transcription factor profiling; actives raise or lower the signal
In short: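 HepG2 cells transiently transfected with multiplexed cis-element reporter units were dosed with chemical for 24 h. Reporter mRNA was measured by RT-PCR with fluorescent labelling, HpaI digestion and capillary electrophoresis; bidirectional fitting relative to DMSO.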

[4] = biological target: Retinoic acid receptor alpha (Homo sapiens) (UniProt P10276); experiment: ATG_DR5_RAR_CIS: Attagene CIS-FACTORIAL HepG2 Assay for human Retinoic Acid Receptor Alpha (RARE), DR5 submotif (AID 2282934); conditions: HepG2 Attagene cis-factorial RARE DR5 reporter, mRNA; actives raise or lower the signal
Sequence of Retinoic acid receptor alpha (Homo sapiens) (P10276 whole entry, looked up): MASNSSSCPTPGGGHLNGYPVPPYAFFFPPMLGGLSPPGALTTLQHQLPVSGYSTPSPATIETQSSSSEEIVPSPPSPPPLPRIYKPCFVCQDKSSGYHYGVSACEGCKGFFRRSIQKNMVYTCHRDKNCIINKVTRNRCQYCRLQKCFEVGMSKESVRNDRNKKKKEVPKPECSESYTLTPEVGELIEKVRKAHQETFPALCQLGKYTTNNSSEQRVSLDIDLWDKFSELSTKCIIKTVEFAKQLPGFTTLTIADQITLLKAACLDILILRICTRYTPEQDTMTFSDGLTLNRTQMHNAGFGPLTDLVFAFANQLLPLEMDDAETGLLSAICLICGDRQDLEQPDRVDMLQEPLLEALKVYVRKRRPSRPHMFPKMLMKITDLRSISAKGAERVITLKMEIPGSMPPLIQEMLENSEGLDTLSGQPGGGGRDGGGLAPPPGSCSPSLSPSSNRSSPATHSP
In short: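 Reporter transcripts from a DR5-regulated unit, measured via RT-PCR plus capillary electrophoresis, reflect endogenous RAR activity in transiently transfected human HepG2 liver cells. Exposure lasted 24 h; gain or loss of signal scored against DMSO.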

[5] = biological target: Transcription factor E2F1 (Homo sapiens) (UniProt Q01094); experiment: ATG_E2F_CIS: Attagene CIS-FACTORIAL HepG2 Assay for human E2F Transcription Factor 1 (AID 2282935); conditions: HepG2 Attagene cis-reporter, E2F reporter RNA transcripts; actives raise or lower the signal
Sequence of Transcription factor E2F1 (Homo sapiens) (Q01094 whole entry, looked up): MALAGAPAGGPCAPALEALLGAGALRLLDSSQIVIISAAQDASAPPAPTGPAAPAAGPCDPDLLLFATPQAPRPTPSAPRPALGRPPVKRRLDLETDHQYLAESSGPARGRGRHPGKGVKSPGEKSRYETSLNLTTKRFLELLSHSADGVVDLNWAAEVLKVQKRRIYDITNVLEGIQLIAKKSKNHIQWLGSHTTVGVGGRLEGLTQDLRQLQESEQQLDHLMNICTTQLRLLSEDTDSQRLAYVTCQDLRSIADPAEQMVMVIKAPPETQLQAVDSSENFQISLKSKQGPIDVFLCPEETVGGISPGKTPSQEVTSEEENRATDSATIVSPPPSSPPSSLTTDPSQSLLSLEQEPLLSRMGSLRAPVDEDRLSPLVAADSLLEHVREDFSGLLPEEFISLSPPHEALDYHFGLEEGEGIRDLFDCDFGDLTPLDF
In short: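 Fluorescent RT-PCR products, digested with HpaI for 2 h at 37 C, are separated by capillary electrophoresis. Source RNA comes from transfected HepG2 cultures treated for 24 h.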

[6] = ATG_E_Box_CIS: Attagene CIS-FACTORIAL HepG2 Assay for human Enhancer Box (E-box) (AID 2282936); conditions: HepG2 E-box cis-reporter transcription, actives raise or lower the signal
In short: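 Fluorescent reporter fragments separated by capillary electrophoresis gave the signal; mRNA came from HepG2 cells transfected with cis-element reporters and treated 24 h. Curves fitted bidirectionally relative to DMSO controls.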

[7] = ATG_M_61_CIS: Attagene CIS-FACTORIAL HepG2 Assay for M61 Transcription Factor (Internal Marker) (AID 2282937); conditions: HepG2 Attagene CIS-FACTORIAL M61 internal marker reporter; actives raise or lower the signal
In short: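 Using transiently transfected HepG2 liver cells, reporter transcript levels were assessed 24 h post-dosing by RT-PCR and capillary electrophoresis. Changes in either direction were fitted relative to DMSO controls.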

[8] = ATG_M_19_CIS: Attagene CIS-FACTORIAL HepG2 Assay for M19 Transcription Factor (Internal Marker) (AID 2282939); conditions: HepG2 Attagene CIS-FACTORIAL M19 internal marker reporter; actives raise or lower the signal
In short: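 HepG2 cells transiently transfected with cis-regulated multiple reporter transcription units were dosed for 24 h; reporter mRNA was quantified by RT-PCR, 6-FAM primer-extension labelling, HpaI digestion and capillary electrophoresis, with bidirectional fitting against DMSO baseline.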

[9] = ATG_ERE_CIS: Attagene CIS-FACTORIAL HepG2 Assay for Estrogen Response Element (ERE) (AID 2282940); conditions: HepG2 ERE cis-reporter, Attagene RNA transcript; actives raise or lower the signal
In short: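 HepG2 cells transiently transfected with cis-promoter-driven multiplexed reporter transcription units report endogenous TF activity. After 24 h compound exposure, reporter mRNA is quantified by RT-PCR with capillary electrophoresis fluorescence; bidirectional fitting versus DMSO baseline.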

[10] = ATG_Ets_CIS: Attagene CIS-FACTORIAL HepG2 Assay for human Erythroblast Transformation Specific (ETS) (AID 2282941); conditions: HepG2 ETS cis-reporter transcription; AC50: actives raise or lower the signal unless noted; outcome: actives raise or lower the signal unless noted
In short: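 Cis-regulated reporter mRNA induction in HepG2 (transient transfection), 24 h exposure, RT-PCR plus capillary electrophoresis detection; DMSO serves as negative control and baseline.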

[11] = biological target: Hepatocyte nuclear factor 3-beta (Homo sapiens) (UniProt Q9Y261); experiment: ATG_FoxA2_CIS: Attagene CIS-FACTORIAL HepG2 Assay for human Forkhead box A2 (FOXA2) (AID 2282942); conditions: HepG2 cis-reporter transcription factor activity, 24 h; actives raise or lower the signal
Sequence of Hepatocyte nuclear factor 3-beta (Homo sapiens) (Q9Y261 whole entry, looked up, the tested form may be a part): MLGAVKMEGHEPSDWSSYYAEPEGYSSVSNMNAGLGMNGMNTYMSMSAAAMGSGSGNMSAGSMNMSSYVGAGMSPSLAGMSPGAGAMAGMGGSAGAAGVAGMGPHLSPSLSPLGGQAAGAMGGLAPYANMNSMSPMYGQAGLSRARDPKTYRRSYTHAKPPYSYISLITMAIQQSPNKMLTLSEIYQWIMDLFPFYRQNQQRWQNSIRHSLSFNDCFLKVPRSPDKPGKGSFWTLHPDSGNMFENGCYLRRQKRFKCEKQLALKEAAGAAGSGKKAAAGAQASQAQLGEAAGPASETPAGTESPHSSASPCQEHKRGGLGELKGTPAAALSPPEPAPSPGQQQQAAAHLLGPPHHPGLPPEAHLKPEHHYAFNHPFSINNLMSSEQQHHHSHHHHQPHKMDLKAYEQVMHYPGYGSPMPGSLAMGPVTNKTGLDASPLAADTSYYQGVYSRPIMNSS
In short: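 Fluorescence signal of reporter cDNA fragments, separated by capillary electrophoresis, reflects endogenous transcription factor activity in transfected HepG2 after 24 h. Both increases and decreases fitted against DMSO.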

[12] = ATG_FoxO_CIS: Attagene CIS-FACTORIAL HepG2 Assay for human Forkhead box O (FoxO) (AID 2282943); conditions: HepG2 Attagene cis-reporter, FoxO element, mRNA; actives raise or lower the signal
In short: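 Endogenous transcription factor activity read from multiplexed cis-promoter reporter transcripts in transiently transfected HepG2, 24 h after dosing. Reporter RNA measured via RT-PCR plus capillary electrophoresis of FAM-labeled products; gain or loss relative to DMSO.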

[13] = ATG_GLI_CIS: Attagene CIS-FACTORIAL HepG2 Assay for human Zinc Finger Protein GLI1 (AID 2282945); conditions: HepG2, Attagene cis-factorial reporter mRNA, GLI element; actives raise or lower the signal
In short: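 Bidirectional curve fits relative to DMSO, using reporter mRNA levels from RT-PCR plus capillary electrophoresis. Cells were HepG2 transiently carrying cis-regulated reporter constructs, harvested 24 h after dosing.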

[14] = biological target: Bile acid receptor (Homo sapiens) (UniProt Q96RI1); experiment: ATG_IR1_CIS: Attagene CIS-FACTORIAL HepG2 Assay for human Nuclear Receptor Subfamily 1 Group H Member 4 (NR1H4), IR1 submotif (AID 2282946); conditions: IR1 reporter transcription, actives raise or lower the signal
Sequence of Bile acid receptor (Homo sapiens) (Q96RI1 whole entry, looked up): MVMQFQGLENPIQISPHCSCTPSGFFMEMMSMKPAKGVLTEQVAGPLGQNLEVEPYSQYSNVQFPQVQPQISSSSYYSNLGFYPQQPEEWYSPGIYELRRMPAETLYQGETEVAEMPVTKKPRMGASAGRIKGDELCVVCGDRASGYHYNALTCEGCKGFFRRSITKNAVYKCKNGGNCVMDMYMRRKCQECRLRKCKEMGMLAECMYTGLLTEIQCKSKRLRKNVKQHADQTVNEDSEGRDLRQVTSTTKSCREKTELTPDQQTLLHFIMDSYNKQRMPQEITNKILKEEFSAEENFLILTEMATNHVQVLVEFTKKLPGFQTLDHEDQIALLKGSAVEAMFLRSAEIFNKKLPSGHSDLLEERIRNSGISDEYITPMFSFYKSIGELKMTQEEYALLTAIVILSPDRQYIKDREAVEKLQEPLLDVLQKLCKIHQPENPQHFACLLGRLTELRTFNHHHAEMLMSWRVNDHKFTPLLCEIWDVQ
In short: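 HepG2 cells transiently transfected with multiplexed cis-element reporter units read endogenous transcription factor activity. After 24 h compound exposure, reporter mRNA was quantified by RT-PCR, fluorescent labelling, HpaI digestion and capillary electrophoresis; bidirectional fitting versus DMSO baseline.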

[15] = ATG_GRE_CIS: Attagene CIS-FACTORIAL HepG2 Assay for human Glucocorticoid Response Elements (GRE) (AID 2282947); conditions: HepG2 GRE cis-reporter, Attagene multiplex mRNA; AC50: actives raise or lower the signal unless noted; outcome: actives raise or lower the signal unless noted
In short: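 Multiplexed cis-reporter mRNA induction, HepG2, 24 h post-dose. RT-PCR, FAM-labelled, HpaI-digested amplicons by CE. Bidirectional fit vs DMSO.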

[16] = ATG_ISRE_CIS: Attagene CIS-FACTORIAL HepG2 Assay for human Interferon Regulatory Factor 1 (IRF1) binding to an Interferon-Stimulated Response Element (ISRE) (AID 2282948); conditions: HepG2 ISRE cis-reporter (Attagene), mRNA transcription readout; actives raise or lower the signal
In short: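 Multiplexed mRNA reporter readout in human liver HepG2 cells: cis-element-driven reporters transfected, compound added for 24 h, transcripts amplified, fluorescently labelled and sized by capillary electrophoresis; curve fitting bidirectional against DMSO.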

[17] = ATG_AP_2_CIS: Attagene CIS-FACTORIAL HepG2 Assay for human Activator Protein 2 (AP-2) (AID 2282932); conditions: HepG2 AP-2 cis-reporter, Attagene transcription factor profiling; AC50: actives raise or lower the signal unless noted; outcome: actives raise or lower the signal unless noted
In short: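 Transiently transfected HepG2 cells are exposed to chemical for 24 h. Reporter transcripts are then measured as fluorescence following RT-PCR and capillary separation, and gain- or loss-of-signal is fitted relative to DMSO.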

[18] = ATG_EGR_CIS: Attagene CIS-FACTORIAL HepG2 Assay for human Early Growth Response 1 (EGR1) (AID 2282938); conditions: HepG2 Attagene CIS-FACTORIAL EGR reporter mRNA; actives raise or lower the signal
In short: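 Fluorescent capillary-electrophoresis signal of reporter cDNA fragments serves as read-out. HepG2 cells bear transiently transfected cis-promoter reporter units and are exposed 24 h; gain- or loss-of-signal is fitted against DMSO.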

[19] = ATG_GATA_CIS: Attagene CIS-FACTORIAL HepG2 Assay for human GATA Binding Protein (AID 2282944); conditions: HepG2 GATA cis-element reporter, Attagene multiplex mRNA; actives raise or lower the signal
In short: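 HepG2 cells transiently transfected with multiplexed cis-element reporter units reflecting endogenous transcription factor activity; reporter mRNA measured after 24 h dosing by RT-PCR, 6-FAM labeling, HpaI digestion and capillary electrophoresis. Bidirectional fitting versus DMSO baseline.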

Measured: AC50

O=C(O)CCC(F)(F)C(F)(F)C(F)(F)C(F)(F)C(F)(F)F
inactive: [1] | [2] | [3] | [4] | [5] | [6] | [7] | [8] | [9] | [10] | [11] | [12] | [13] | [14] | [15] | [16]

CCCCCCCCCCCCCC[n+]1ccccc1
active: [17] 19800 nM | [3] 1220 nM | [18] 2520 nM | [11] 18200 nM
inactive: [1] | [4] | [5] | [6] | [7] | [8] | [9] | [10] | [12] | [19] | [13] | [14] | [15] | [16]

CCOC(OCC)C(=O)c1ccccc1
inactive: [1] | [2] | [17] | [3] | [4] | [5] | [6] | [7] | [8] | [11] | [12] | [19] | [13] | [14] | [15]
active: [9] 77600 nM

CCCC=O
inactive: [1] | [2] | [17] | [3] | [4] | [5] | [6] | [7] | [18] | [8] | [10] | [11] | [12] | [19] | [13] | [15] | [16]

CCOC(C)=O
inactive: [1] | [17] | [3] | [4] | [5] | [6] | [7] | [18] | [8] | [9] | [10] | [11] | [12] | [19] | [13] | [15] | [16]
active: [19] 100000 nM

Nc1cc(Cl)c(-c2cc(Cl)c(N)cc2Cl)cc1Cl
inactive: [17] | [4] | [5] | [6] | [7] | [8] | [9] | [10] | [11] | [12] | [19] | [13] | [14] | [15] | [16]
active: [1] 2650 nM | [3] 21000 nM

Cc1[nH]nc2c1N=C(c1ccccc1Cl)c1cc([N+](=O)[O-])ccc1N2
active: [1] 2670 nM | [2] 125 nM | [14] 2080 nM | [16] 2900 nM
inactive: [3] | [4] | [5] | [6] | [7] | [18] | [8] | [10] | [11] | [12] | [19] | [13] | [15]

CC1=NN(c2ccccc2)C(=O)C1
inactive: [1] | [2] | [17] | [3] | [4] | [5] | [6] | [7] | [18] | [8] | [9] | [10] | [11] | [13] | [14] | [15] | [16]

CCCCCC(C)OC(=O)COc1ccc(Cl)c2cccnc12 (stereo unspecified)
inactive: [2] | [3] | [4] | [5] | [6] | [7] | [18] | [8] | [9] | [10] | [11] | [12] | [19] | [13] | [14] | [15]
active: [1] 100000 nM

CCCCC(CC)C(=O)OCCOCCOCCOCCOC(=O)C(CC)CCCC (stereo unspecified)
inactive: [1] | [17] | [3] | [4] | [5] | [6] | [7] | [18] | [8] | [9] | [10] | [11] | [12] | [19] | [13] | [14] | [15] | [16]
